Data from publication PMC7862700, “An all-to-all approach to the identification of sequence-specific readers for epigenetic DNA modifications on cytosine”.

Assays:
Test in all cases: DAPPL (digital affinity profiling via proximity ligation, sequencing); 10 mM Tris-HCl pH 7.5, 50 mM NaCl, 1 mM DTT, 4% glycerol, room temperature, 30 min; GST-TFs on glutathione beads, 16-mer random dsDNA library, 0.1% formaldehyde crosslink after washing; high values mean tight binding
Conditions in all cases: protein: recombinant; tags: N-terminal GST; dsDNA, one strand shown
FLI1 = target: T1, FLI1 (Homo sapiens, UniProt Q01543 1-452)
T1 sequence: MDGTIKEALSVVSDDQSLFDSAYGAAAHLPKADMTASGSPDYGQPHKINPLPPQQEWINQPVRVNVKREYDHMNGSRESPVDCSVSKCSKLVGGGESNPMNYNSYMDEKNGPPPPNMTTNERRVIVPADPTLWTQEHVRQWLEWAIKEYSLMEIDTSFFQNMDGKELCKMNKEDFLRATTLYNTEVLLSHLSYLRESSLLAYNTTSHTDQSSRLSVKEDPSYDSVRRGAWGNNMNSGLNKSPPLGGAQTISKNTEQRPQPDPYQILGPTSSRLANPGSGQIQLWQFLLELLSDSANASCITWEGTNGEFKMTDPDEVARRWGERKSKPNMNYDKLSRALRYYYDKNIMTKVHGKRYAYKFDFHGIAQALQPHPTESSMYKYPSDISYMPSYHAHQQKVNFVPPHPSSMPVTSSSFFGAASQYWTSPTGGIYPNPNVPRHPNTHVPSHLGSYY
Outline: (§1)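 Human transcription factors fused to GST were expressed in yeast, captured on glutathione beads, given DNA barcodes and pooled with a GST-only negative control. Pools were incubated with 200 nmole of a 16-mer random double-stranded DNA library in Tris/NaCl/DTT/glycerol buffer at room temperature for 30 min. They were then washed, crosslinked with 0.1% formaldehyde, proximity-ligated (BsaI/T4 ligase, 1 h, 37 °C), PCR-amplified and sequenced on an Illumina NextSeq500. Binding signal is each 6-mer's read frequency for a factor divided by its frequency for the GST control.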

ELK1 = target: T2, ELK1 (Homo sapiens, UniProt P19419 1-428)
T2 sequence: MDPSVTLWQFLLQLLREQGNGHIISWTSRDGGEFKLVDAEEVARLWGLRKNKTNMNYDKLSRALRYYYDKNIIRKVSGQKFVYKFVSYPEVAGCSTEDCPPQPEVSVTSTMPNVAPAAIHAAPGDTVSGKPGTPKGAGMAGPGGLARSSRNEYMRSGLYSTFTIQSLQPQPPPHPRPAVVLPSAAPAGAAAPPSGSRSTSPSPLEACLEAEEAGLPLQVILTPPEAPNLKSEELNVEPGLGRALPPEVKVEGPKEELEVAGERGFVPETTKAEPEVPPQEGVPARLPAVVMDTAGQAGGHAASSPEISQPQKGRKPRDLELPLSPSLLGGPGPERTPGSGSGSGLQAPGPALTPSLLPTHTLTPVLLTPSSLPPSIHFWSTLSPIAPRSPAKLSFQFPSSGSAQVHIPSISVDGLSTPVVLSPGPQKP
Outline: as §1

GABPA = target: T3, GABPA (Homo sapiens, UniProt Q06546 1-454)
T3 sequence: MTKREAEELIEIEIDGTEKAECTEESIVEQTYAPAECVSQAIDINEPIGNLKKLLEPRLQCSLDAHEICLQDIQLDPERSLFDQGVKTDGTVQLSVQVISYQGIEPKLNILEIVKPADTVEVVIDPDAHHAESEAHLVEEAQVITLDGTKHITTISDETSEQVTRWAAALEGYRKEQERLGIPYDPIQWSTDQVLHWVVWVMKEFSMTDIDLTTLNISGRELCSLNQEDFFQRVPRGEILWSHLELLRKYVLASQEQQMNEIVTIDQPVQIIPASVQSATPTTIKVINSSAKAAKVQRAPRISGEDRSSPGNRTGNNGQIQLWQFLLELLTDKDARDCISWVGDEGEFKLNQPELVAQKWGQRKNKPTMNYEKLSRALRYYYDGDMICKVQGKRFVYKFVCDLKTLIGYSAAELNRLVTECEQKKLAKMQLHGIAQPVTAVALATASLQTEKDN
Outline: as §1

ERG = target: T4, ERG (Homo sapiens, UniProt P11308 1-479)
T4 sequence: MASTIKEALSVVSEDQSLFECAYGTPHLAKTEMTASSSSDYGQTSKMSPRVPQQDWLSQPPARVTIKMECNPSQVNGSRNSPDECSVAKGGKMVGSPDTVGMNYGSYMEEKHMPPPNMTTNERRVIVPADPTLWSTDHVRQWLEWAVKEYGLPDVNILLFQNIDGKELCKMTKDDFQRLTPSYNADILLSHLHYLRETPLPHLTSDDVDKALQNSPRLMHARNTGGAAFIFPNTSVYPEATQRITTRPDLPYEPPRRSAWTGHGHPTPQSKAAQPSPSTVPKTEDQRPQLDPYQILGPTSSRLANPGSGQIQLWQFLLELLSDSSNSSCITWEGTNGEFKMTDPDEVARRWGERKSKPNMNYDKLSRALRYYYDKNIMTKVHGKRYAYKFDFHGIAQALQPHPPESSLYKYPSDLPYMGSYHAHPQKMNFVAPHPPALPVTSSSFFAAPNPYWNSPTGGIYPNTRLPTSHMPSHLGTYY
Outline: as §1

ELF1 = ELF1 (Homo sapiens, UniProt P32519 1-619)
Chain of ELF1 (P32519 whole entry): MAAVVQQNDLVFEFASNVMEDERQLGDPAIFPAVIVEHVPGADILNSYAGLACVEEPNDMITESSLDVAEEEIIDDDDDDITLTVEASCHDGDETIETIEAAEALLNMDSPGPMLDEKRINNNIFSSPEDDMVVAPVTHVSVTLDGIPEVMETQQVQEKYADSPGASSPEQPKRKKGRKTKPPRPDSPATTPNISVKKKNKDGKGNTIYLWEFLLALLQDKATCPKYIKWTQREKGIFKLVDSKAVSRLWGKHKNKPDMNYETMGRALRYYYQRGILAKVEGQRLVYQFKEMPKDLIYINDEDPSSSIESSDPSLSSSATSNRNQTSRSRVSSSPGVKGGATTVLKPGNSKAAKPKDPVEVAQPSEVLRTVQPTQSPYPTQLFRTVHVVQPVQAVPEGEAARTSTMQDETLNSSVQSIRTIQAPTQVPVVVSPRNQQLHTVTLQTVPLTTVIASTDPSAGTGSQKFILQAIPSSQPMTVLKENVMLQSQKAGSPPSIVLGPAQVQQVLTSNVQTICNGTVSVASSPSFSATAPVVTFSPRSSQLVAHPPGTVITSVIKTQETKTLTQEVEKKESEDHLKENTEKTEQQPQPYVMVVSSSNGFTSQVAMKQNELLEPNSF
Outline: as §1

EHF = target: T5, EHF (Homo sapiens, UniProt Q9NZC4 1-300)
T5 sequence: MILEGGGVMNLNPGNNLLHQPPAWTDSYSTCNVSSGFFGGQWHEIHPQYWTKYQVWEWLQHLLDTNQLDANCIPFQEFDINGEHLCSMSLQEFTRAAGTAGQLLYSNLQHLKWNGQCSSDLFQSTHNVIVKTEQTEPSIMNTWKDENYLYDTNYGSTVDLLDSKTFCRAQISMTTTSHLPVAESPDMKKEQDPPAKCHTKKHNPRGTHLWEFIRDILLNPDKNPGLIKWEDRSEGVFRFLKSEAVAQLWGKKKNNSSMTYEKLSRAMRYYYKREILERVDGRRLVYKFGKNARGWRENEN
Outline: as §1

SPIB = SPIB (Homo sapiens, UniProt Q01892 1-262)
Chain of SPIB (Q01892 whole entry): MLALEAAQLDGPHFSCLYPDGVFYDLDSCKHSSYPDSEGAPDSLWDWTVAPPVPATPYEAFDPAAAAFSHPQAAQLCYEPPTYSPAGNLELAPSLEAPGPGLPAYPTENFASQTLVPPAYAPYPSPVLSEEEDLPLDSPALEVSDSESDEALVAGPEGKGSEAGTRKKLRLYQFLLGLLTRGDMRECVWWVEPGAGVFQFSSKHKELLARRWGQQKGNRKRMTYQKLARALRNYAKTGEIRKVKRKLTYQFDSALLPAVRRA
Outline: as §1

ELK3 = target: T6, ELK3 (Homo sapiens, UniProt P41970 1-407)
T6 sequence: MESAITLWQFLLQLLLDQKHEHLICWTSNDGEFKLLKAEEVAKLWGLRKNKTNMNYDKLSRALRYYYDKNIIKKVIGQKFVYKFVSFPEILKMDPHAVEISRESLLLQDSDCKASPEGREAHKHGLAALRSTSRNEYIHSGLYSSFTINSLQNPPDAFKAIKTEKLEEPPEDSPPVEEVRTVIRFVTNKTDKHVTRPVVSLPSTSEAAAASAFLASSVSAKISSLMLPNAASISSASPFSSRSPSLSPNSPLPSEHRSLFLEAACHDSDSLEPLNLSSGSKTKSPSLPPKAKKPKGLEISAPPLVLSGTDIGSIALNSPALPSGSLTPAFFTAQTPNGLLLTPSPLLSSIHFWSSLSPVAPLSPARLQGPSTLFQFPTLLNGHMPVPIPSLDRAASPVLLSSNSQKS
Outline: as §1

SPIC = target: T7, SPIC (Homo sapiens, UniProt Q8N5J4 1-248)
T7 sequence: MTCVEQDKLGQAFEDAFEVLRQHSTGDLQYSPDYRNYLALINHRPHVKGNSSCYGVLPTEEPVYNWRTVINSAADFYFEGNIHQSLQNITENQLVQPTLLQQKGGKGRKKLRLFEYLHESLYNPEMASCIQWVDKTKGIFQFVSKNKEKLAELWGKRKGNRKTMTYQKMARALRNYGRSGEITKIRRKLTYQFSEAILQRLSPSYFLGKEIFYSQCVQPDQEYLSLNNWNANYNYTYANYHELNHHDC
Outline: as §1

ELF4 = ELF4 (Homo sapiens, UniProt Q99607 1-663)
Chain of ELF4 (Q99607 whole entry): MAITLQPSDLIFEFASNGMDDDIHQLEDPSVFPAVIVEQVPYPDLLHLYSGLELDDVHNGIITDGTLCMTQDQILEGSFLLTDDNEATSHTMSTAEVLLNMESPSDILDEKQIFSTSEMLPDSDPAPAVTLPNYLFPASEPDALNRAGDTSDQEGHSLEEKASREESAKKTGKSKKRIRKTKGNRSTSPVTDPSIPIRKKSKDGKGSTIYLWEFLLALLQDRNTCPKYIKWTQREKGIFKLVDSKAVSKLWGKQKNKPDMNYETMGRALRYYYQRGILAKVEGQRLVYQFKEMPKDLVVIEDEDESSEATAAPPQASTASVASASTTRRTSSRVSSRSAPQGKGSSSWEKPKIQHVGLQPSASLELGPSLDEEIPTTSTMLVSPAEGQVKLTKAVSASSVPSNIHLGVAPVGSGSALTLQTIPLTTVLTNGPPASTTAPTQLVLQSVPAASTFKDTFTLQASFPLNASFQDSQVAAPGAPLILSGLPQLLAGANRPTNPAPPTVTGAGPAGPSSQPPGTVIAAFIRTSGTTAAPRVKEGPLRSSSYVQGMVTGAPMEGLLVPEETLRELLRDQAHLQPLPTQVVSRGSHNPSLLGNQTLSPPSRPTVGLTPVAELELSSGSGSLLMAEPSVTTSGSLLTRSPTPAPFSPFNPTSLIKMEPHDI
Outline: as §1

ELK4 = target: T8, ELK4 (Homo sapiens, UniProt P28324-2 1-405)
T8 sequence: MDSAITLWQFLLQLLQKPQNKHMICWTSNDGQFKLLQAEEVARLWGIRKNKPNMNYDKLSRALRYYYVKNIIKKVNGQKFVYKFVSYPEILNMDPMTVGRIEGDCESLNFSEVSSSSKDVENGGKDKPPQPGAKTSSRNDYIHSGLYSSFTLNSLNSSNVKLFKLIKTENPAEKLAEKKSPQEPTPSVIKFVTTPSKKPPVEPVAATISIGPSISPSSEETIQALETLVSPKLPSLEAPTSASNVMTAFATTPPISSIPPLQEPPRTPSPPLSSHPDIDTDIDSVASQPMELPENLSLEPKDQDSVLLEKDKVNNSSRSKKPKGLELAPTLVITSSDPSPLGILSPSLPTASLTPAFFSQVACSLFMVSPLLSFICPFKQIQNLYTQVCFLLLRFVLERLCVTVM
Outline: as §1

ETV2 = target: T9, ETV2 (Homo sapiens, UniProt O00321 1-342)
T9 sequence: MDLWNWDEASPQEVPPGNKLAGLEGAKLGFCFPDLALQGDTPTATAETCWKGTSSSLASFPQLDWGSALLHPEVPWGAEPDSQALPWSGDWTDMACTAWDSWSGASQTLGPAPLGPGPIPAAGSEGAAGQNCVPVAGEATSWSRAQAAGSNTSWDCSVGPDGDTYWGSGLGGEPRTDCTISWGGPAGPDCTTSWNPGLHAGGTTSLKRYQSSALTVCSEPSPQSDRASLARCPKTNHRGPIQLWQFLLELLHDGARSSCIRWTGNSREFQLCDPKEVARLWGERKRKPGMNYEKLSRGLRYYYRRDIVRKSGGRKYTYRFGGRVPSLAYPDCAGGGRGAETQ
Outline: as §1

ETV1 = ETV1 (Homo sapiens, UniProt P50549 1-477)
Chain of ETV1 (P50549 whole entry): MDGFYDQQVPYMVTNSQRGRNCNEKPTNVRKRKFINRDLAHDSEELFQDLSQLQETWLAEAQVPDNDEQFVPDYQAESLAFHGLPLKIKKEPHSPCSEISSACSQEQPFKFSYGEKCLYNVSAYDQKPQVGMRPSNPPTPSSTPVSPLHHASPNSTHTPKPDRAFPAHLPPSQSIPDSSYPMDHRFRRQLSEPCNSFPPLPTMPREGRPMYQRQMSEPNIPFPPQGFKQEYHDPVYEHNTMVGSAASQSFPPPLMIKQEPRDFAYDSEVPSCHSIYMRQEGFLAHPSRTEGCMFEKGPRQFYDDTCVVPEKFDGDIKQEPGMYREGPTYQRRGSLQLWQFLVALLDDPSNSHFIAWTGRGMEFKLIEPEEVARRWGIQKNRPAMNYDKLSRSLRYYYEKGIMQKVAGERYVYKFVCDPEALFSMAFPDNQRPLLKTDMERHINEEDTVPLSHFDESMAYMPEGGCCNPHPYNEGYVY
Outline: as §1

ERF = target: T10, ERF (Homo sapiens, UniProt P50548 1-548)
T10 sequence: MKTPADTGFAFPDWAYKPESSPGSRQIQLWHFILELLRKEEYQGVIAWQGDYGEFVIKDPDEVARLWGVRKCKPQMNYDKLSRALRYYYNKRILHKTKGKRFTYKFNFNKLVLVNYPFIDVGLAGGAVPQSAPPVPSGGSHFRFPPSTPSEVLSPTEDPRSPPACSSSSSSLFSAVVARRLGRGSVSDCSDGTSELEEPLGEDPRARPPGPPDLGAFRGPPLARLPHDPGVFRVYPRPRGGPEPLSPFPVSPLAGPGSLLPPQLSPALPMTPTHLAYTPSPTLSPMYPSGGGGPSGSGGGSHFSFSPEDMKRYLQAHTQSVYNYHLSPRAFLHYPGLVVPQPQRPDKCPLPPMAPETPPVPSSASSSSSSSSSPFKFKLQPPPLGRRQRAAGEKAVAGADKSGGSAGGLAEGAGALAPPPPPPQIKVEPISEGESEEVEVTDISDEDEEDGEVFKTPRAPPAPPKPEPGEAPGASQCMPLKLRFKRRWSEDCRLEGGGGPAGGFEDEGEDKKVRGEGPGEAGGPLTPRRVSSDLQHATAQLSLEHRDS
Outline: as §1

ETV3L = target: T11, ETV3L (Homo sapiens, UniProt Q6ZN32 1-361)
T11 sequence: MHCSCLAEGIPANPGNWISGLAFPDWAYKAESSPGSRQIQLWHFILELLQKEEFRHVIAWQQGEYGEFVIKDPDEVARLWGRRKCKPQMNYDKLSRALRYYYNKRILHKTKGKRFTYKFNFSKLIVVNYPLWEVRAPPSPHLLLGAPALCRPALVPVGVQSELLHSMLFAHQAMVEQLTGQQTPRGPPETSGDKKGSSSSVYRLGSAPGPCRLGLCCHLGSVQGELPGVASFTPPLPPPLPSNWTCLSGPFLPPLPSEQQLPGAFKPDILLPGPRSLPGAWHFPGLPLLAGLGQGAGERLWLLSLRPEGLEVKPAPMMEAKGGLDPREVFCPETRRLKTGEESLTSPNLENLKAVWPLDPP
Outline: as §1

ETV7 = target: T12, ETV7 (Homo sapiens, UniProt Q9Y603 1-341)
T12 sequence: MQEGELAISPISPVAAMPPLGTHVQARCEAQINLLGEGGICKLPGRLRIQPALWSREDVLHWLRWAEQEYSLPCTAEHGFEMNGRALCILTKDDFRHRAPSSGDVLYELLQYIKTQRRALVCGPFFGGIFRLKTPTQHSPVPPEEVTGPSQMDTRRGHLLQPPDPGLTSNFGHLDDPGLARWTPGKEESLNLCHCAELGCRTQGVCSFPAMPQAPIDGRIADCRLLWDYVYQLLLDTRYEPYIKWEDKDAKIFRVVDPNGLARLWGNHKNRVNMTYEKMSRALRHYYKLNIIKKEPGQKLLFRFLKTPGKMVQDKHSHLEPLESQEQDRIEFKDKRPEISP
Outline: as §1

ETV3 = target: T13, ETV3 (Homo sapiens, UniProt P41162-2 1-143)
T13 sequence: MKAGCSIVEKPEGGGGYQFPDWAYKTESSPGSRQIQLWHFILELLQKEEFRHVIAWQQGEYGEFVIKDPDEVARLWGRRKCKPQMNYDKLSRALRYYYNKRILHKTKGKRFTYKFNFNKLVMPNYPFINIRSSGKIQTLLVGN
Outline: as §1

ETV6 = ETV6 (Homo sapiens, UniProt P41212 1-452)
Chain of ETV6 (P41212 whole entry): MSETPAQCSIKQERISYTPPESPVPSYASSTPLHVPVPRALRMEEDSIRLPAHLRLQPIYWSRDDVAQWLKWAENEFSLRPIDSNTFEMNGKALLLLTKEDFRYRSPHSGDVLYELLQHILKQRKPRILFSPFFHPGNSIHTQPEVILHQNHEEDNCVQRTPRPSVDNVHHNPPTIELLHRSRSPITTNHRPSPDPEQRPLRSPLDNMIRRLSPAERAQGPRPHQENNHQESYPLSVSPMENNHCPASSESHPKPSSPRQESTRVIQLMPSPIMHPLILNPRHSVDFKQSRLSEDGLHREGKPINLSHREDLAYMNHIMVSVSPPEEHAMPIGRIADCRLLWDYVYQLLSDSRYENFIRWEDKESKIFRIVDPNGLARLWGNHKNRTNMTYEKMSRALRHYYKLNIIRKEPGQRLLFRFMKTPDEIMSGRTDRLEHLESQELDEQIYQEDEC
Outline: as §1

Sequence: CTTAAG
- binding signal (FLI1): 1.06 fold enrichment (6-mer frequency, TF over GST control)
- binding signal (ELK1): 1.11 fold enrichment (6-mer frequency, TF over GST control)
- binding signal (GABPA): 1.13 fold enrichment (6-mer frequency, TF over GST control)
- binding signal (ERG): 1.09 fold enrichment (6-mer frequency, TF over GST control)
- binding signal (ELF1): 1.09 fold enrichment (6-mer frequency, TF over GST control)
- binding signal (EHF): 1.1 fold enrichment (6-mer frequency, TF over GST control)
- binding signal (SPIB): 1.11 fold enrichment (6-mer frequency, TF over GST control)
- binding signal (ELK3): 1.03 fold enrichment (6-mer frequency, TF over GST control)
- binding signal (SPIC): 1.1 fold enrichment (6-mer frequency, TF over GST control)
- binding signal (ELF4): 1.07 fold enrichment (6-mer frequency, TF over GST control)
- binding signal (ELK4): 1.06 fold enrichment (6-mer frequency, TF over GST control)
- binding signal (ETV2): 1.13 fold enrichment (6-mer frequency, TF over GST control)
- binding signal (ETV1): 1.1 fold enrichment (6-mer frequency, TF over GST control)
- binding signal (ERF): 1.07 fold enrichment (6-mer frequency, TF over GST control)
- binding signal (ETV3L): 1.08 fold enrichment (6-mer frequency, TF over GST control)
- binding signal (ETV7): 1.04 fold enrichment (6-mer frequency, TF over GST control)
- binding signal (ETV3): 1.13 fold enrichment (6-mer frequency, TF over GST control)
- binding signal (ETV6): 1.03 fold enrichment (6-mer frequency, TF over GST control)
